We go through 14 molecules from PubChem BioAssay.

Calls of active or inactive are those of the source.

One assay addresses Albumin (Bos taurus) (UniProt P02769). Kind of assay: compounds binding labelled BSA control protein – biochemical, small-molecule microarray, Alexa647 label, 635/667 nm fluorescence, artefact control for SMM control protein annotation, profiling panel (AID 1118).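 Also: score merges 667 nm emission intensity and signal-to-noise per printed compound spot.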 The settings on record: BSA-A647 binding, fluorescence 635 nm, higher = more signal.
Assay [1] can be described thus: probe aXIP binding to arrayed compounds – biochemical, NeuroSMM set, 635/667 nm fluorescence, primary screen (AID 1119).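 Also: probe is the protein aXip251-270 applied at 1 µg/mL to compound-printed slides; binding of probe to printed compounds measured as 667 nm fluorescence plus signal to noise.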 The settings on record: small-molecule microarray, higher = more signal, called active from +8 up or from −8 down.
A short description of assay [2]: probe aNOTCH3 binding on compound microarray – biochemical, small-molecule microarray, 635/667 nm fluorescence, primary screen (AID 1120).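 Also: probe is a biotin-tagged antibody raised against NOTCH3 rather than NOTCH3 protein; score merges spot fluorescence near 667 nm with spot signal to noise.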 Particulars: higher = more signal.
Assay [3] can be described thus: probe aNOTCH2 binding on compound microarray – biochemical, small-molecule microarray, 635/667 nm fluorescence, primary screen (AID 1121).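 Also: score merges feature fluorescence read at 667 nm with its signal to noise.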 Particulars: higher = more signal.
For assay [4], the target named is Carbonic anhydrase 2 (Homo sapiens) (UniProt P00918). Nature of the assay: compounds binding carbonic anhydrase 2 – biochemical, small-molecule microarray, Alexa647-labelled CAII, profiling panel (AID 1122). The settings on record: CAII-A647 binding fluorescence, higher = more signal.
Assay [5] in a line: COS7 lysate on small-molecule microarray, probe aHis, 635 nm (AID 1123).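 Also: z-score combines 667nm fluorescence intensity with signal-to-noise per printed compound spot.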 The settings on record: COS7 cell lysate, fluorescence, higher = more signal.
Assay [6] can be described thus: probe aLAP1 signal on lysate-treated microarray – cell lysate, small-molecule microarray, COS7 lysate, primary screen (AID 1124).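 Also: lysate comes from COS7 cells expressing LAP1 and is applied at 0.3 µg/mL; score merges spot fluorescence near 667 nm with signal-to-noise over triplicate slides.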 Particulars: probe aLAP1, fluorescence, higher = more signal.
The test system of the next assay is Sam68 (KHDRBS1). Nature of the assay: compounds binding KHDRBS1 protein – biochemical, small-molecule microarray, 635 nm fluorescence, primary screen (AID 1125).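 Also: score merges 667 nm channel intensity with signal to noise over triplicate slides.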 Particulars: higher = more signal.
The test system of assay [7] is Chordin-like protein 2 (CHRDL2). Kind of assay: compounds binding chordin-like 2 – biochemical, small-molecule microarray, 635 nm fluorescence, primary screen (AID 1126).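 Also: printed compound slides probed with Chrdl2 protein at 4 µg/mL for 1 h at 4 C; score merges 667 nm emission intensity with signal to noise over three replicate slides.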 The settings on record: fluorescence 635 nm, higher = more signal.
Assay [8] has as its target Concanavalin-A (Canavalia ensiformis) (UniProt P02866). Nature of the assay: compounds binding concanavalin A lectin – biochemical, small-molecule microarray, Alexa647 label, 635 nm, artefact control for SMM control protein annotation, primary screen (AID 1127).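 Also: z combines 667 nm emission intensity with signal-to-noise across three replicate slides.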 The settings on record: ConA-A647 binding fluorescence, higher = more signal.

Chain of Albumin (Bos taurus) (P02769 whole entry, looked up): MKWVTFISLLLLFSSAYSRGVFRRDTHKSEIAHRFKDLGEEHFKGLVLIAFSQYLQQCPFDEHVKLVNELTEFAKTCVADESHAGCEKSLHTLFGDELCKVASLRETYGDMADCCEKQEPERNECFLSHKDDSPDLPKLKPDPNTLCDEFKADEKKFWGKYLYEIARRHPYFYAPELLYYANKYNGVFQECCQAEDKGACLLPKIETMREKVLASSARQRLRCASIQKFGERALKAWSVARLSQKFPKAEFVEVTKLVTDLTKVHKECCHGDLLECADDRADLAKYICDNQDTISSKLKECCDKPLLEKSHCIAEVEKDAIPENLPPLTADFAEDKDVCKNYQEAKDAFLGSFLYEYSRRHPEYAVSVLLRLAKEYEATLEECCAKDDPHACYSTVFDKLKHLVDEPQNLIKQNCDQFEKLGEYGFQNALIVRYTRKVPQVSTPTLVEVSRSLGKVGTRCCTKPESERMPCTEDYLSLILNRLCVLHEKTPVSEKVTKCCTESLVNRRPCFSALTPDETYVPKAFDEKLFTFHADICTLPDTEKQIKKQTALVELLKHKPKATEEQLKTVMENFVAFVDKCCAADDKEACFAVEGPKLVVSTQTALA
Chain of Concanavalin-A (Canavalia ensiformis) (P02866 whole entry, looked up): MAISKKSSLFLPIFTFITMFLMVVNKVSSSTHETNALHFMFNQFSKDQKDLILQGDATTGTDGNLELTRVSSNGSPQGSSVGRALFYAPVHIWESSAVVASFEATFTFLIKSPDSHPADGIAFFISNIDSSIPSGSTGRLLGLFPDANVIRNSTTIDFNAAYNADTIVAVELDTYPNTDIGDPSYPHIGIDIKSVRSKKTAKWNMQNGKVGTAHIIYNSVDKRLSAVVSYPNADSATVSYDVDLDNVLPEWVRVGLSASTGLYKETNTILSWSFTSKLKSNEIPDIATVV

On to `CCO[C@H](c1cc(OC)cc([N+](=O)[O-])c1OC)[C@H](C)C=CCC(=O)OC`, for which the composite z-score with Albumin (Bos taurus) is -0.424; in assay [2] it was -0.0682; in assay [3] it was -0.122; in [4], -0.324; in assay [5], -0.925; in assay [6] it was 0.251. Also, the composite z-score with Sam68 (KHDRBS1) is 0.143; in assay [7], 0.516; in [8] it was -0.221. In addition, the composite Z-score in assay [1] is 0.277 (inactive).

For the molecule `C=CC[C@@H]1C=C[C@H](ON=C(C)CCC(=O)OC[C@H]2O[C@H](C#Cc3ccccc3)C=C[C@@H]2Oc2ccc(C)cc2)[C@@H](CO)O1`, the composite z-score with Albumin (Bos taurus) was 0.791; in [2], -0.0898; in assay [3], -0.101; in assay [4] it was 0.286; in [5], 1.23; in assay [6] it was 0.441. Besides, the composite z-score in the assay on Sam68 (KHDRBS1) came out at 1.29; in assay [7], 0.126; in [8], 1.13. Moreover, the composite Z-score in assay [1] was 0.153 (inactive).

Turning to `CO[C@H]1COC(=O)CCC[C@@H](C)[C@H](OC)COC(=O)[C@@H](C)NC(=O)CC=C[C@@H]1C`, the composite z-score with Albumin (Bos taurus) is -0.46; in [2], -0.0647; in assay [3], -0.134; in assay [4] it was -0.716; in assay [5] it was -1.8; in assay [6], -0.126. For the same molecule, the composite z-score is 0.186 in the assay with Sam68 (KHDRBS1), 1.45 in [7] and -0.456 in assay [8]. For the same molecule, the composite Z-score in assay [1] was 0.667 (inactive).

For the molecule `CCOC(=O)[C@H](Cc1ccccc1)NC(=O)CCC1CC(OC(=O)NCCc2ccc(F)cc2)CC2(CCCC(COC(=O)NCCc3ccccc3OC)O2)O1` (stereo not given in full), the composite z-score with Albumin (Bos taurus) is 0.667; in assay [2] it was -0.0984; in assay [3], -0.14; in assay [4], 0.303; in assay [5] it was 1.46; in [6], 0.854. Also, the figures for the composite z-score (with Sam68 (KHDRBS1); in assay [7]; in assay [8]) were 1.12, 0.405 and 1.09, respectively. In addition, the composite Z-score in assay [1] was -0.449 (inactive).

On to `CC(C)=CCCC(C)=CCON=C1C[C@@H](O)[C@@H](O)[C@@H]2[C@@H]3C(=O)N(c4ccc(F)cc4F)C(=O)[C@@H]3CC[C@@H]12`, for which the composite z-score in the assay with Albumin (Bos taurus) was 0.572; in assay [2] it was 0.0459; in [3] it was -0.14; in [4], 0.29; in assay [5] it was -0.217; in assay [6] it was 0.233. The results for the composite z-score (in the assay on Sam68 (KHDRBS1); in assay [7]; in [8]) were 0.51, 1.38 and 0.339, respectively. In addition, in assay [1], the composite Z-score is 0.262 (inactive).

`CCOC(=O)[C@H](CC(C)C)NC(=O)CCC1CC(OC(=O)NCc2cccc3ccccc23)CC2(CCCC(COC(=O)NCC3CCCCC3)O2)O1` (stereo not given in full): the composite z-score was 0.14 in the assay with Albumin (Bos taurus); 0.0311 in [2]; -0.0896 in [3]; 0.392 in [4]; 0.0741 in [5]; -0.0193 in assay [6]. Moreover, the composite z-score with Sam68 (KHDRBS1) came out at 1.29; in [7] it was 0.32; in assay [8], 1.08. In assay [1], the composite Z-score was 0.526 (inactive).

For `C[C@@H](c1ccccc1)N1C(=O)[C@H]2[C@H]3[C@H](O)[C@H](O)CC(=NOCc4ccccc4)[C@H]3CC[C@H]2C1=O`, the composite z-score was 0.437 in the assay with Albumin (Bos taurus); -0.0288 in assay [2]; -0.147 in assay [3]; 0.388 in [4]; 0.797 in assay [5]; 0.771 in assay [6]. The composite z-score in the assay on Sam68 (KHDRBS1) came out at 1.17; in assay [7], 0.365; in assay [8] it was 0.951. For the same molecule, in [1], the composite Z-score was -0.325 (inactive).

As for `COCOc1ccc(Br)cc1C(=O)[C@@H]1O[C@H]1c1cccc(OC)c1`, the composite z-score with Albumin (Bos taurus) was 0.591; in [2], -0.122; in assay [3], -0.108; in [4], 0.041; in assay [5], 0.696; in assay [6] it was 0.0365. Further, the composite z-score is -0.395 with Sam68 (KHDRBS1), 0.589 in [7] and -1.26 in assay [8]. Further, the composite Z-score in assay [1] was 0.374 (inactive).

On to `C#CCCCON=C1[C@H]2CCn3c(=O)n(-c4ccccc4)c(=O)n3[C@H]2[C@H](O)[C@@H]2O[C@H]12`, for which the composite z-score with Albumin (Bos taurus) is 0.37; in [2], -0.0601; in assay [3], -0.142; in [4], -0.181; in assay [5], -0.169; in assay [6], -0.0252. Besides, the composite z-score came out at 0.131 in the assay on Sam68 (KHDRBS1), 0.609 in assay [7] and 0.184 in assay [8]. For the same molecule, the composite Z-score in [1] was -0.377 (inactive).

`CON=Cc1ccc(C(=O)N2[C@H](c3ccc(C)cc3)[C@@H](C)CC[C@H]2C(=O)OC)cc1`: the composite z-score with Albumin (Bos taurus) is 0.54; in [2] it was 0.0257; in assay [3] it was -0.202; in assay [4], 0.0882; in assay [5], 0.715; in [6], 0.251. In addition, the composite z-score with Sam68 (KHDRBS1) stood at 1.11; in assay [7] it was 0.262; in [8] it was 0.669. The composite Z-score in [1] is 0.059 (inactive).

Regarding `CCOC(=O)[C@H](Cc1ccccc1)NC(=O)CCC1CC(OC(=O)NCc2cccc3ccccc23)CC2(CCCC(COC(=O)NCCC(C)C)O2)O1` (stereo not given in full), the composite z-score in the assay with Albumin (Bos taurus) is 0.793; in assay [2], -0.0956; in assay [3], -0.133; in assay [4] it was 0.742; in [5], 0.426; in [6], 0.23. Further, the composite z-score in the assay with Sam68 (KHDRBS1) was -1.08; in assay [7], -0.0587; in [8] it was 0.653. In addition, the composite Z-score in [1] is 0.142 (inactive).

For `COC(=O)[C@@H]1CC[C@H](C)[C@@H](c2ccc(C)cc2)N1C(=O)c1ccc(C=NOC[C@@H](C)[C@H](OCc2ccccc2)C(C)C)cc1`, the composite z-score with Albumin (Bos taurus) is 0.56; in [2] it was 0.0271; in assay [3], -0.185; in assay [4] it was 0.239; in assay [5] it was 1.29; in assay [6] it was 0.247. Besides, the composite z-score was found to be 1.29 in the assay with Sam68 (KHDRBS1), 0.43 in assay [7] and 0.736 in assay [8]. Besides, the composite Z-score in assay [1] was 3.28 (inactive).

Consider `COc1ccc(O[C@H]2C=C[C@@H](c3ccccc3)O[C@@H]2CON=C(C)CCN2CCc3nc(-c4ccccc4)c(-c4ccccc4)cc3C2)cc1`, for which the composite z-score in the assay with Albumin (Bos taurus) was 0.628; in assay [2], -0.085; in [3], -0.18; in [4] it was -0.117; in [5] it was -0.0458; in [6], -0.251. The composite z-score is -0.83 in the assay with Sam68 (KHDRBS1), -0.163 in assay [7] and 0.799 in assay [8]. Further, the composite Z-score in [1] was -0.508 (inactive).

`COC(=O)[C@@H]1CC[C@H](C)[C@@H](c2ccc(C)cc2)N1C(=O)c1ccc(C=NO[C@H](C)c2cn([C@@H]3COC[C@H]3O)nn2)cc1`: the composite z-score in the assay with Albumin (Bos taurus) was 0.56; in assay [2], -0.125; in assay [3] it was -0.117; in [4], 0.311; in assay [5], 0.81; in assay [6] it was -0.0293. The results for the composite z-score (in the assay with Sam68 (KHDRBS1); in [7]; in assay [8]) were 1.21, 0.389 and 0.581, respectively. Moreover, the composite Z-score in assay [1] is -0.359 (inactive).
